Screening results deposited in PubChem BioAssay by several laboratories.
Sampled rows, rich in hits. Any-hit rate of the full collection: about 2.8%.
HIF activator = HIF pathway transcriptional activation; U2OS HRE-luciferase reporter, luminescence; normalized: DMSO 0%, desferrioxamine 100%; activation, % at 7.5 µM (by protocol); 300,000 compounds, 0.32% hits; AID 1910;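 active = mean activation of at least 10% of the iron chelator positive control signal, with at least half of replicates also reaching 10%; inconclusive = mean and replicate majority disagree about reaching 10%; inactive = mean and most replicates under 10%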
AHR act = activators of human aryl hydrocarbon receptor | 320,000 compounds, 2.5% hits | AHR-responsive luciferase reporter cells, luminescence | AID 2796 | activation, % at 5 µM | P35869; in the data active = activation above about 47%;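 note: 0% = vehicle wells and 100% = reference agonist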
Target sequence (P35869 whole entry, looked up): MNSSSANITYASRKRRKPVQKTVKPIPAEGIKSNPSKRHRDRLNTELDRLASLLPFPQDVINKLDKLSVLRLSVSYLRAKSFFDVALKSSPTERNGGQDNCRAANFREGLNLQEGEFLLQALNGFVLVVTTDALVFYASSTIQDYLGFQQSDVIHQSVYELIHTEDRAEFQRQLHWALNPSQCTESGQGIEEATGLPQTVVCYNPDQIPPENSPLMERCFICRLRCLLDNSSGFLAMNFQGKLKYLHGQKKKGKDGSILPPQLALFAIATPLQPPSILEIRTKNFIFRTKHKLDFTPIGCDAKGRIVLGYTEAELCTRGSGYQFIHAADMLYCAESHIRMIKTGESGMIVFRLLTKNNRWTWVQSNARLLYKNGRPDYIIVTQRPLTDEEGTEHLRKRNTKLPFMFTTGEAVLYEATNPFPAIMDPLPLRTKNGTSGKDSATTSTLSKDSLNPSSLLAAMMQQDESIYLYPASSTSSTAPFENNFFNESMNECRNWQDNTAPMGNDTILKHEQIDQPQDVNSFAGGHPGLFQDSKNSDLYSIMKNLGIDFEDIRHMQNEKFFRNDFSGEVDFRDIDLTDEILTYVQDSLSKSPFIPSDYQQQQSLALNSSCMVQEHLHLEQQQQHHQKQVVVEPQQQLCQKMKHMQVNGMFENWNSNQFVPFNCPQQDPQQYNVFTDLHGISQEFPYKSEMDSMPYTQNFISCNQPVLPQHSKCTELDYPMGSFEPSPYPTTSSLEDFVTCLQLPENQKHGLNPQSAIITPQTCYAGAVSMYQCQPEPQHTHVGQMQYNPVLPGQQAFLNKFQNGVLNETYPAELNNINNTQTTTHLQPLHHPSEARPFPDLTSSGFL
PolyA inhibitor = yeast polyadenylation inhibition; S. cerevisiae SKY197-pL101 polyadenylation reporter, beta-gal luminescence; efflux-impaired pdr1/pdr3 knockout yeast; score 100 = 6 SD above DMSO; activity score, % at 12 µM; 300,000 compounds, 0.02% hits; AID 1875;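 active = lowest replicate activity score at least 50, where 100 means six control SD above control mean; inconclusive = lowest score under 50 but half or more replicates reach 50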;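 note: yeast exposed to compound for 9 h at 30 °C; higher score means more reporter readthrough which indicates perturbed polyadenylation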
Platelet DG rel = modulates dense granule release in human platelets; inhibition, %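 (compounds screened at 7.5 µM in platelet-rich plasma)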; 300,000 compounds, 0.22% hits; human platelet-rich plasma, SFLLRN dense granule ATP release, luminescence;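 active = mean replicate score, as percent of positive control, at or above 50; inconclusive = mean below 50 but at least one replicate at or above 50; inactive = mean and every replicate below 50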
pCIP destab = compounds decreasing mouse p/CIP protein stability; Q05BA5; F442A p/CIP-EGFP cells, EGFP fluorescence, 16 h; decrease of EGFP signal, % at 10 µM; 290,000 compounds, 0.01% hits; AID 1984;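 active = EGFP signal decrease of at least 30% at 10 µM or well 3 SD below plate mean, unless failing retest; inactive = the rest, including hits failing retest or dose response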
* marks the source's active call; other numbers are inactive results; ? = inconclusive; nt = no result shown.

SMILES	HIF activator	AHR act	PolyA inhibitor	Platelet DG rel	pCIP destab
Cc1ccc(-c2nc(NCCN3CCOCC3)c3ccccc3n2)cc1	0.1	65.5*	2.5	-0.5	5.3
Cc1nc2sccn2c(=O)c1S(=O)(=O)Nc1ccc(N2CCN(S(C)(=O)=O)CC2)cc1	-20.3	2.4	-5.0	-5.9	-6.2
CCOc1ccc(NC(=S)Nc2cc(C)[nH]n2)cc1	2.4	13.2	-0.4	7.5	-22.9
CC(=O)Oc1cc2c(C(=O)NCc3ccncc3)c(C)oc2c2ccccc12	0.2	51.8*	-11.5	-3.7	-13.8
COc1cc2c(cc1OC)C(C)N(S(=O)(=O)c1ccc(Cl)nc1)CC2 (centres undefined)	15.5*	3.1	-4.9	20.3	3.0
CCSC1=N/C(=C\c2ccc3c(c2)OCO3)C(=O)S1	-0.4	0.8	-4.8	-2.0	-8.6
Cc1cccc(N2CCN(Cc3cc(=O)n4ccsc4n3)CC2)c1C	-0.2	-1.5	?	0.6	-0.2
COC(=O)c1cc(-c2ccccc2)n(CC(=O)O)c1C	nt	1.1	nt	nt	-0.2
Cc1sc2nc(CSCC(=O)Nc3ccc(C(F)(F)F)cc3)[nH]c(=O)c2c1C	nt	58.9*	nt	nt	nt
COc1ccccc1C(=O)Nc1cc(Cl)ccc1-n1cncn1	-0.2	49.4*	10.9	-10.2	9.4
Fc1ccc(NC(=S)Nc2cccc3ccccc23)cc1F	3.6	73.7*	5.1	46.1	-8.5
C/C(=N\NC(=O)c1cc2ccccc2cc1O)c1ccc(C)o1	0.3	14.9	29.2	22.1	-7.2
O=C(COc1ccccc1Cl)NCc1nc(-c2ccccc2)no1	-0.6	47.6*	-0.7	15.7	0.1
CCCCCC[n+]1c(-c2ccccc2)csc1Nc1ccccc1	0.3	1.5	8.7	-12.7	1.2
COc1ccc(NC(=O)CSc2ccc3c(c2)OCCO3)cc1S(N)(=O)=O	nt	0.8	nt	nt	nt
CNS(=O)(=O)c1ccc(C(C)(C)C)cc1	0.3	-1.5	-17.8	-0.8	-9.0
COc1cc(C(=O)Oc2ccccc2/C=N/NC(=O)c2ccc(C)cc2)cc(OC)c1OC	9.6*	1.4	-4.2	28.5	-18.7
O=C(Nc1ccccc1)C1CCN(S(=O)(=O)c2ccc3c(c2)OCCO3)CC1	0.3	1.3	3.9	1.2	nt
Cc1ccc(NC(=O)Nc2cccc(C)n2)c(C)c1	2.6	56.3*	35.9	5.0	7.7
COc1ccc(S(=O)(=O)NCC2CCC(C(=O)O)CC2)cc1 (centres undefined)	0.4	-0.8	?	-0.5	4.1
Cc1cc(C)c(C(N)=O)c(Nc2cccc(Cl)c2C)n1	-0.1	10.5	3.1	-3.3	11.6
NS(=O)(=O)c1cccc(NC(=O)CC(NC(=O)c2ccccc2Cl)c2ccccc2)c1 (centres undefined)	2.0	1.9	0.7	-9.5	-12.0
CS(=O)(=O)N(CC(=O)N1CCc2ccccc2C1)c1cccc(F)c1	1.2	0.2	-3.6	-3.8	1.9
O=C(NNc1nc2cc3c(cc2s1)OCO3)c1cccc(F)c1	2.0	76.8*	0.8	-28.5	-2.0
CCCCSc1nc(C)cc(SCC(=O)N/N=C/c2cccc(OC)c2O)n1	21.0*	1.8	4.6	2.1	3.6
SMILES	HIF activator	AHR act	PolyA inhibitor	Platelet DG rel	pCIP destab
CC(C)(C)c1ccc(C(=O)N/C(=C\c2cccc([N+](=O)[O-])c2)C(=O)Nc2cccc(C(=O)O)c2)cc1	0.7	67.5*	-8.9	-1.3	-13.4
O=C(c1ccccc1)n1ccn(-c2ccccc2)c1=S	-0.3	50.8*	-5.4	5.6	-1.4
COc1cc(NC(=O)c2ccccc2-c2ccccc2)cc(OC)c1	-0.5	47.8*	-13.7	-14.7	-6.5
CCCC(C)c1nnc(NC(=O)COc2ccc3c(c2)OCO3)s1 (centres undefined)	-41.4	53.0*	16.1	-5.5	-7.7
Oc1sc(C=Nc2ccc(F)cc2)c2ccccc12	4.0	36.2	-11.6	-0.2	-204.5
CCn1c(=O)cc(OCC(=O)Nc2ccccc2C#N)c2ccccc21	-0.2	72.5*	-13.2	28.1	2.9
CCCn1c(=O)c(C(=O)NCCc2ccccc2)c(O)c2ccccc21	-0.2	1.8	24.1	-4.9	-13.6
COCCNC(=O)c1cc(-c2ccccc2OC)on1	4.0	-0.7	-5.8	3.2	-18.9
CCn1c2ccc(C)cc2c2n[nH]c(=S)nc21	-0.5	41.3	8.6	-6.3	6.3
CCOc1ccc(CN2CCC(n3nccc3NC(=O)c3ccccc3OC)CC2)cc1	-0.3	5.3	-13.4	17.8	-10.6
